Drawing on the supplement of paper PMC9262897, “Low-cost anti-mycobacterial drug discovery using engineered E. coli” (Nature Communications, 2022), this text covers growth for 8 compounds.

Common to all, as to experiment: growth (OD600 after 10 h); higher = more growth (less inhibition)
The subject of test [1] is E. coli TESEC Alr+ wild-type control. As to conditions: compound 0.1 mM; raw OD600 reference: median of DMSO wells 0.241, cell-free background 0.041. Here is the method:
(§1)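 TESEC Mtb Alr E. coli, or the Alr+ wild-type control, in 384-well plates with Prestwick library compounds at 0.1 mM and 1% DMSO, across arabinose induction levels of 1E3 to 1E7 nM. Growth is read as OD600 after 10 h at 37 °C in triplicate biological replicates.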

The subject of test [2] is E. coli TESEC Mtb Alr. Conditions: compound 0.1 mM. Here is the method:
as §1

The subject of test [3] is E. coli TESEC Mtb Asd. As to conditions: compound 0.1 mM. As to the method:
(§2)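 TESEC E. coli strains in which the native enzyme is deleted and replaced by arabinose-inducible Mtb Asd, DapB, CysH or TrpD, each grown in its selective medium. Strains were screened against the Prestwick library at 0.1 mM and 1% DMSO in 384-well format at low and high arabinose induction. Growth is read as OD600 after 10 h in triplicate.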

The test system of test [4] is E. coli TESEC Mtb DapB. As to conditions: compound 0.1 mM. As to the method:
as §2

Test [5] has as its system E. coli TESEC Alr+ wild-type control. Conditions: compound 0.1 mM; raw OD600 reference: median of DMSO wells 0.49, cell-free background 0.052. As to the method:
(§3)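 TESEC Mtb Alr E. coli (ΔaraC ΔtolC ΔentC Δalr ΔdadX, arabinose-inducible Mtb Alr) or the Alr+ wild-type control strain, grown in defined M9-fructose medium without D-alanine in 96-well plates with Prestwick library compounds at 0.1 mM and 1% DMSO. Low Alr induction is 0.1 µM arabinose and high induction is 10 mM arabinose.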

The test system of test [6] is E. coli TESEC Mtb Alr. As to conditions: compound 0.1 mM. As to the method:
as §3
This is another data set of the same source.

Where [7] appears, read: arabinose 1000 nM, raw OD600 reference: median of DMSO wells 0.294, cell-free background 0.041.
[8] abbreviates: arabinose 10000 nM, raw OD600 reference: median of DMSO wells 0.264, cell-free background 0.041.
The mark [9] stands for this setting: arabinose 100000 nM, raw OD600 reference: median of DMSO wells 0.201, cell-free background 0.041.
[10] abbreviates: arabinose 1000000 nM, raw OD600 reference: median of DMSO wells 0.193, cell-free background 0.041.
Where [11] appears, read: arabinose 10000000 nM, raw OD600 reference: median of DMSO wells 0.146, cell-free background 0.041.
Where [12] appears, read: arabinose induction (level): High, raw OD600 reference: median of DMSO wells 0.331, cell-free background 0.041.
[13] abbreviates: arabinose induction (level): Low, raw OD600 reference: median of DMSO wells 0.417, cell-free background 0.041.
Setting [14] is: arabinose induction (level): High, raw OD600 reference: median of DMSO wells […], cell-free background 0.041.
Where [15] appears, read: arabinose induction (level): Low, raw OD600 reference: median of DMSO wells 0.227, cell-free background 0.041.
[16] abbreviates: arabinose 100 nM, raw OD600 reference: median of DMSO wells 0.413, cell-free background 0.052.
Setting [17] is: arabinose 10000000 nM, raw OD600 reference: median of DMSO wells […], cell-free background 0.052.

Structures can show the parent of a compound that is named as a salt. ± gives the standard deviation of the averaged measurements.

For `CCN(CC)C(C)C(=O)c1ccccc1` (stereo not given) [Amfepramone hydrochloride], the growth in test [1] turned out to be 0.25 ± 0.0034; in test [2] (setting [7]), 0.259 ± 0.051; in test [2] (setting [8]), 0.261 ± 0.014; in test [2] (setting [9]) it was 0.179 ± 0.027; in test [2] (setting [10]), 0.187 ± 0.0038; in test [2] (setting [11]), 0.141 ± 0.0089. Further, the growth worked out at 0.256 ± 0.064 in test [3] (setting [12]); 0.447 ± 0.047 in test [3] (setting [13]); 0.202 ± 0.018 in test [4] (setting [14]); 0.218 ± 0.021 in test [4] (setting [15]); 0.556 ± 0.038 in test [5]; 0.411 ± 0.0098 in test [6] (setting [16]). Moreover, the growth in test [6] (setting [17]) was 0.325 ± 0.016.
For `O=[N+]([O-])O[C@H]1CO[C@H]2[C@@H]1OC[C@H]2O[N+](=O)[O-]` [Isosorbide dinitrate], the growth in test [1] was determined as 0.243 ± 0.013; in test [2] (setting [7]), 0.32 ± 0.014; in test [2] (setting [8]), 0.263 ± 0.0089; in test [2] (setting [9]), 0.217 ± 0.025; in test [2] (setting [10]), 0.185 ± 0.0031; in test [2] (setting [11]), 0.159 ± 0.0026. Moreover, the growth in test [3] (setting [12]) was 0.476 ± 0.013; in test [3] (setting [13]), 0.419 ± 0.07; in test [4] (setting [14]), 0.213 ± 0.012; in test [4] (setting [15]) it was 0.27 ± 0.03; in test [6] (setting [16]), 0.4084 ± 0.0022; in test [6] (setting [17]), 0.343 ± 0.014.
Regarding `COc1ccc(CCN)cc1OC` [Homoveratrylamine], the growth turned out to be 0.2134 ± 0.001 in test [1]; 0.287 ± 0.0094 in test [2] (setting [7]); 0.281 ± 0.011 in test [2] (setting [8]); 0.182 ± 0.019 in test [2] (setting [9]); 0.219 ± 0.0076 in test [2] (setting [10]); 0.131 ± 0.002 in test [2] (setting [11]). In addition, the growth came to 0.225 ± 0.018 in test [3] (setting [12]); 0.353 ± 0.087 in test [3] (setting [13]); 0.188 ± 0.012 in test [4] (setting [14]); 0.217 ± 0.054 in test [4] (setting [15]); 0.563 ± 0.069 in test [5]; 0.409 ± 0.0095 in test [6] (setting [16]). Besides, the growth in test [6] (setting [17]) was found to be 0.316 ± 0.0066.
In the case of `CNC(=O)Oc1ccc2c(c1)[C@]1(C)CCN(C)[C@@H]1N2C` [Eserine hemisulfate salt], the growth in test [1] came to 0.229 ± 0.0049; in test [2] (setting [7]) it was 0.289 ± 0.0076; in test [2] (setting [8]) it was 0.251 ± 0.003; in test [2] (setting [9]) it was 0.203 ± 0.025; in test [2] (setting [10]) it was 0.184 ± 0.0065; in test [2] (setting [11]), 0.139 ± 0.008. Besides, the growth came to 0.328 ± 0.037 in test [3] (setting [12]); 0.408 ± 0.048 in test [3] (setting [13]); 0.187 ± 0.015 in test [4] (setting [14]); 0.206 ± 0.0057 in test [4] (setting [15]); 0.423 ± 0.028 in test [5]; 0.409 ± 0.017 in test [6] (setting [16]). This compound also registered a growth in test [6] (setting [17]) of 0.366 ± 0.01.
Turning to `CC(O)(CS(=O)(=O)c1ccc(F)cc1)C(=O)Nc1ccc(C#N)c(C(F)(F)F)c1` (stereo not given) [Bicalutamide], the growth is 0.154 ± 0.0054 in test [1]; 0.2 ± 0.0073 in test [2] (setting [7]); 0.306 ± 0.018 in test [2] (setting [8]); 0.1769 ± 0.0014 in test [2] (setting [9]); 0.108 ± 0.0031 in test [2] (setting [10]); 0.15 ± 0.0023 in test [2] (setting [11]). Moreover, the growth in test [3] (setting [12]) is 0.216 ± 0.027; in test [3] (setting [13]), 0.253 ± 0.017; in test [4] (setting [14]) it was 0.196 ± 0.015; in test [4] (setting [15]), 0.236 ± 0.021; in test [6] (setting [16]) it was 0.397 ± 0.018; in test [6] (setting [17]), 0.232 ± 0.054.
As for `C[C@]12CC[C@H]3[C@@H](CCC4=CC(=O)CC[C@@H]43)[C@@H]1CC[C@@H]2O` [Nandrolone], the growth in test [1] amounted to 0.154 ± 0.0082; in test [2] (setting [7]), 0.201 ± 0.014; in test [2] (setting [8]), 0.226 ± 0.012; in test [2] (setting [9]), 0.118 ± 0.0031; in test [2] (setting [10]), 0.0814 ± 0.0003; in test [2] (setting [11]), 0.115 ± 0.0021. Also, the growth in test [3] (setting [12]) worked out at 0.106 ± 0.0027; in test [3] (setting [13]), 0.267 ± 0.1; in test [4] (setting [14]) it was 0.1471 ± 0.0014; in test [4] (setting [15]) it was 0.159 ± 0.0037; in test [6] (setting [16]), 0.408 ± 0.0099; in test [6] (setting [17]), 0.211 ± 0.0078.
Consider `O=C(CCCN1CCC(n2c(=O)[nH]c3ccccc32)CC1)c1ccc(F)cc1` [Benperidol], for which the growth is 0.181 ± 0.0021 in test [1]; 0.269 ± 0.0074 in test [2] (setting [7]); 0.263 ± 0.0054 in test [2] (setting [8]); 0.179 ± 0.036 in test [2] (setting [9]); 0.135 ± 0.0025 in test [2] (setting [10]); 0.149 ± 0.0063 in test [2] (setting [11]). In addition, the growth in test [3] (setting [12]) stood at 0.357 ± 0.062; in test [3] (setting [13]), 0.434 ± 0.086; in test [4] (setting [14]) it was 0.187 ± 0.026; in test [4] (setting [15]), 0.21 ± 0.0039; in test [5], 0.407 ± 0.02; in test [6] (setting [16]), 0.411 ± 0.016. In addition, in test [6] (setting [17]), the growth was 0.26 ± 0.02.
Consider `C[C@]12CC[C@@H](O)C[C@@H]1CC[C@@H]1[C@@H]2CC[C@]2(C)C(=O)CC[C@@H]12` [Androsterone], for which the growth in test [1] amounted to 0.117 ± 0.0044; in test [2] (setting [7]), 0.123 ± 0.002; in test [2] (setting [8]) it was 0.212 ± 0.012; in test [2] (setting [9]) it was 0.118 ± 0.0038; in test [2] (setting [10]), 0.0932 ± 0.0027; in test [2] (setting [11]), 0.0878 ± 0.0015. For the same compound, the growth in test [3] (setting [12]) was determined as 0.148 ± 0.026; in test [3] (setting [13]), 0.324 ± 0.044; in test [4] (setting [14]) it was 0.141 ± 0.013; in test [4] (setting [15]), 0.138 ± 0.011; in test [6] (setting [16]), 0.3429 ± 0.0014; in test [6] (setting [17]), 0.0883 ± 0.011.
